DUX4 txn inh: blocks DUX4-driven transcriptional activation; AID 1224904; 293T-iDUX4 ZSCAN4-Gaussia luciferase reporter, 24 h; hits give low values; activity change, negative = inhibition, % (concentration not given with the values); 37,000 compounds, 0.8% hits;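 active = mean inhibition of at least 10% in the main channel, exceeding the control channel by a set limit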;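 also: 0% = median of neutral control wells and -100% = median of positive control wells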
An asterisk follows results filed as active; ! = not confirmed by another sample. Shown is part of a subset that was picked to be rich in hits.

SMILES	DUX4 txn inh
N#Cc1cccc(-c2ccc(C3[C@@H]4CN(S(=O)(=O)Cc5ccccc5)C[C@H]3N4)cc2)c1 (stereo partly specified)	-41*
COc1ccc2c3c(n(C)c2c1)[C@H](CO)NCC31CN(Cc2ccc(Cl)cc2)C1	-48*
CC(=O)N1CC2(C1)[C@H](c1ccc(-c3ccc(F)cc3)cc1)[C@H](CO)N2C(C)=O	-9
O=S(=O)(c1ccccc1)N1CCCCN2[C@H](CO)[C@H](c3ccc(C#CC4CCCC4)cc3)[C@@H]2C1	23
O=C(CN1CCOCC1)N1CCCCN2[C@H](CO)[C@H](c3ccc(/C=C/c4ccccc4)cc3)[C@H]2C1	5
COCC(=O)N1CC(=O)N2[C@H](C1)[C@H](c1ccc(C#Cc3cccnc3)cc1)[C@@H]2CO	10
COc1ccc(NC(=O)Nc2ccc3c(c2)[C@H]2C[C@@H](CC(=O)N[C@@H](C)c4ccccc4)O[C@H](CO)[C@H]2O3)cc1	1
O=C(C[C@H]1C[C@H]2c3cc(NC(=O)Nc4ccc(C(F)(F)F)cc4)ccc3O[C@H]2[C@H](CO)O1)NCc1ccc2c(c1)OCO2	-6
COc1ccc2c3c([nH]c2c1)[C@H](CO)NCC31CN(S(=O)(=O)c2ccccc2)C1	17
COC(=O)C[C@@H]1CC[C@@H]2[C@@H](COc3ccc(NC(=O)Nc4cc(C)cc(C)c4)cc3C(=O)N2C)O1	-2
COc1ccc2c3c([nH]c2c1)[C@H](CO)N(Cc1ccncc1)CC31CN(C(=O)c2cccnc2)C1	14
COc1cccc(-c2ccc3c(c2)O[C@@H](CN(C)C(=O)C2CCOCC2)[C@@H](C)CN([C@H](C)CO)S3(=O)=O)c1	-2
C[C@@H]1CN([C@H](C)CO)C(=O)c2c(c3ccccc3n2C)-c2ccccc2CO[C@H]1CN(C)C(=O)[C@H](C)c1ccccc1	-1
COc1cccc(S(=O)(=O)Nc2ccc3c(c2)C(=O)N(C)C[C@@H](OC)[C@H](C)CN(Cc2ccccc2F)[C@H](C)CO3)c1	-26*
O=C(C[C@@H]1C[C@H]2c3cc(NC(=O)Nc4ccc(C(F)(F)F)cc4)ccc3O[C@H]2[C@H](CO)O1)NCc1ccc2c(c1)OCO2	-47*
CCCC(=O)N1CC2(C1)CN(Cc1ccc(Cl)cc1)[C@@H](CO)c1[nH]c3cc(OC)ccc3c12	-85*
CN1CCCCN2[C@@H](CO)[C@H](c3ccc(C#Cc4ccccc4F)cc3)[C@@H]2C1	2
C[C@@H]1CCCCO[C@H](CN(C)CC2CCCCC2)[C@H](C)CN([C@@H](C)CO)C(=O)c2cc(NC(=O)C3CCCCC3)ccc2O1	-2
Cc1ccc(NC(=O)C[C@H]2CC[C@H]3[C@@H](COc4ccc(NC(=O)C5CCCCC5)cc4C(=O)N3C)O2)cc1	-2
Cn1cnc(S(=O)(=O)N2CC[C@@H]3[C@H]2c2cc(C4=CCCCC4)ccc2N[C@@H]3CO)c1	20
O=S(=O)(c1ccccc1)N1CCCCN2[C@H](C1)[C@@H](c1ccc(-c3ccccc3)cc1)[C@@H]2CO	15
Cc1ccccc1-c1ccc([C@@H]2[C@@H](CO)N3CCCCN(C(=O)NC4CCCC4)C[C@H]23)cc1	-9
CC(C)NC(=O)N[C@H]1CC[C@@H](CCNS(=O)(=O)Cc2ccccc2)O[C@@H]1CO	-2
O=C(c1ccc(F)cc1)N1CC[C@H]2[C@H](CO)Nc3ccc(C#Cc4ccccc4F)cc3[C@H]21	0
CCC(=O)N1[C@@H](CO)[C@@H](c2ccccc2)C12CN(C(=O)c1ccc(F)cc1)C2	6
SMILES	DUX4 txn inh
CCCC#Cc1ccc2c(c1)[C@H]1[C@H](CCN1C(=O)C1CCCCC1)[C@@H](CO)N2	11
C[C@@H]1CN([C@H](C)CO)C(=O)c2ccccc2-c2ccccc2CO[C@@H]1CN(C)S(=O)(=O)c1cccc(F)c1	1
CC(C)CC#Cc1ccc([C@@H]2[C@@H](CO)N3C(=O)CN(C(=O)Cc4ccccc4)C[C@H]23)cc1	-1
COCC#Cc1ccc([C@@H]2[C@@H](CO)N3CCCCN(Cc4cccnc4)C[C@H]23)cc1	9
O=S(=O)(c1ccc(F)cc1)N1CCCCN2[C@@H](CO)[C@@H](c3ccc(C4=CCCCC4)cc3)[C@@H]2C1	-4
CO[C@@H]1CN(C)C(=O)c2ccc(NS(C)(=O)=O)cc2OC[C@@H](C)N(Cc2ccccc2)C[C@H]1C	5
O=C(c1ccc(F)cc1)N1CC[C@@H]2[C@H]1c1cc(C#Cc3ccc(F)cc3)ccc1N[C@@H]2CO	3
Cc1cccc(S(=O)(=O)N(C)C[C@@H]2OCc3ccccc3-c3c(n(C)c4ccccc34)C(=O)N([C@@H](C)CO)C[C@H]2C)c1	-53*
CN(C)C(=O)c1cccc(-c2ccc3c(c2)[C@H]2[C@H](CCN2C(=O)c2ccncc2)[C@@H](CO)N3C)c1	17
CO[C@H]1CC[C@@H]2CCOc3ccc(C#N)cc3C(=O)N(C)C[C@H](C)C(=O)N(C)C[C@H]1O2	9
COc1ccc(-c2ccc(C3[C@@H]4CN(S(=O)(=O)c5ccccc5C)C[C@H]3N4)cc2)cc1 (stereo partly specified)	-42*!
CC(=O)N1CCCCN2[C@@H](CO)[C@H](c3ccc(C#Cc4ccccc4F)cc3)[C@@H]2C1	-10
CCC(=O)N1CC2(C1)[C@H](c1ccccc1)[C@@H](CO)N2Cc1ccccc1OC	-9

Assay outcomes deposited in PubChem by Broad Institute.
